Reference: PubChem BioAssay (NCI)
Compounds without any hit were thinned out: in the full panel of roughly 79,000, 15% have a hit. Values without a mark were called inactive. Activity calls are given as the source filed them. Rule as the data show it: active = growth inhibition above about 70%; inactive = the rest.

Assay: NCI Yeast Anticancer Drug Screen. Data for the mec2-1 strain (AID 157)
Details: S. cerevisiae mec2-1 strain, at 5.0 µM (retest, dose inferred, filed as 0.5), active compounds read high
Summary of the method: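 Test agents were screened against the mec2-1 yeast strain, with defined DNA repair or cell cycle alteration. Growth was scored as inhibition against vehicle-only controls.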

Row | Structure (SMILES) | growth inhibition
1 | COc1ccc(Cc2nc3ccccc3s2)cc1OC | 39%
2 | CN(NC(=O)c1cccs1)C1=NCCCN1 | 8%
3 | Cc1cccc2c1C(=O)N(CC[P+](c1ccccc1)(c1ccccc1)c1ccccc1)C2=O | 58%
4 | CCc1cc2c(cc1O)CC[C@@H]1[C@@H]2CC[C@]2(C)[C@@H](O)CC[C@@H]12 | -10%
5 | C[n+]1c2ccc(Cl)cc2nc2cc(-c3ccccc3)ccc21 | 23%
6 | CCCCCN=Cc1c(O)c(O)c(C(C)C)c2cc(C)c(-c3c(C)cc4c(C(C)C)c(O)c(O)c(C=NCCCCC)c4c3O)c(O)c12 | -44%
7 | CCOC1(c2ccccc2)c2ccccc2S(=O)(=O)N1C (stereo not given) | -4%
8 | CCN(CC)CCNc1ccc(C)c2sc3ccc(OC)cc3c(=O)c12 | 22%
9 | Cc1nc2c(cnn2-c2ccccc2)c(=O)o1 | -52%
10 | O=S(=O)(c1ccc(NC(=S)NCc2ccncc2)cc1)N1CCCCC1 | -11%
11 | Nc1nn2c(C(Br)Br)cc(C(Br)Br)nc2c1[N+](=O)[O-] | 100% (active)
12 | O=C1C=CC(=O)N1c1ccccc1 (tested in a mixture with another compound) | -1%
13 | O=C(O)CCSc1ncnc2nc[nH]c12 | 1%
14 | COc1cccc(=O)cc1 | 12%
15 | CCN(CC)CCCC(=O)Nc1cc(OC)cc2cccnc12 | 15%
16 | COc1ccc(C2SCC(=O)N2c2ccc(-c3ccc(-n4c(-c5ccccc5)nc5ccccc5c4=O)cc3)cc2)cc1 (stereo not given) | 1%
17 | CC(=O)OC(C#N)CC(C)(C)/[N+]([O-])=[N+](\[O-])C(C)(C)CC(C#N)OC(C)=O (stereo not given) | 1%
18 | ICCCCCCCCCC[n+]1ccc2ccccc2c1 | 89% (active)
19 | CCCCCc1[nH]nc(C(=O)OC)c1N=NN1CCOCC1 | 91% (active)
20 | Clc1ccc(C(c2ccc(Cl)cc2)c2cncnc2)cc1 | 6%

Row | Structure (SMILES) | growth inhibition
21 | CC1=C(C(=O)Nc2cccc(Cl)c2)C(c2ccc([N+](=O)[O-])cc2)C(C(=O)Nc2cccc(Cl)c2)=C(C)N1 | 52%
22 | NC1=NC(c2ccccc2)CC(c2cc(Cl)cc(Br)c2O)=N1 (stereo not given) | -3%
23 | CC(NNC(=S)NCc1ccccc1)c1cc2ccccc2cn1 (stereo not given) | 9%
24 | C=CCOC(=O)CC(O)C(=O)OCC=C (stereo not given) | 4%
25 | OC(C(=Nc1ccccc1)c1ccccc1)c1ccccc1 (stereo not given) | 11%
26 | C=CC1(NC(=O)c2ccccc2)CCC(C(C)(C)C)CC1 (stereo not given) | -5%
27 | O=C(Nc1ccccc1-c1nn(CN2CCNCC2)c(=S)n(CN2CCNCC2)c1=O)C(F)(F)F | 0%
28 | CCN(CC)CCOc1c(I)cc(I)cc1I | 0%
29 | CCN(CC)CC(O)c1ccnc2c(O)cccc12 (stereo not given) | 4%
30 | O=[N+]([O-])c1ccc(-c2nc(/C=N/N3CCCCC3)cs2)o1 | 1%
31 | O=C(CCn1[nH]c(=O)c(Cl)c(Cl)c1=O)NNc1ccc([N+](=O)[O-])cc1[N+](=O)[O-] | -7%
32 | COc1ccc(-c2c(CO)cc(OC)c(OC)c2OC)c(CO)c1 | -9%
33 | C(=C\c1cnnc2ccccc12)/c1ccco1 | 5%
34 | CCCCCCCCNc1ccc(Cl)cc1 | 26%
35 | Cc1ccc2ccc(C(Nc3ccccc3)c3ccncc3)c(O)c2n1 (stereo not given) | -2%
36 | c1ccc(C2=NOC3(c4ccccc4)SC4CCCCC4CN23)cc1 (stereo not given) | -22%
37 | COc1ccc(C(=O)Nc2ccccc2[N+](=O)[O-])cc1 | -16%
38 | CC(=O)CC(C)=NCCN=C(C)CC(C)=O.[Pd] | -1%
39 | Cc1cc2oc3c(ccc(=O)n3C)c(=O)c2c(C)c1Cl | 10%
40 | CCCOc1ccc(/C=N/NC(N)=S)cc1 | 0%

Same assay, conditions: S. cerevisiae mec2-1 strain, at 50.0 µM (retest, dose inferred, filed as 5.0), active compounds read high

Row | Structure (SMILES) | growth inhibition
41 | COc1ccc(Cc2nc3ccccc3s2)cc1OC | 99% (active)
42 | CN(NC(=O)c1cccs1)C1=NCCCN1 | 21%
43 | Cc1cccc2c1C(=O)N(CC[P+](c1ccccc1)(c1ccccc1)c1ccccc1)C2=O | 87% (active)
44 | CCc1cc2c(cc1O)CC[C@@H]1[C@@H]2CC[C@]2(C)[C@@H](O)CC[C@@H]12 | 99% (active)
45 | C[n+]1c2ccc(Cl)cc2nc2cc(-c3ccccc3)ccc21 | 99% (active)
46 | CCCCCN=Cc1c(O)c(O)c(C(C)C)c2cc(C)c(-c3c(C)cc4c(C(C)C)c(O)c(O)c(C=NCCCCC)c4c3O)c(O)c12 | 17%
47 | CCOC1(c2ccccc2)c2ccccc2S(=O)(=O)N1C (stereo not given) | 16%
48 | CCN(CC)CCNc1ccc(C)c2sc3ccc(OC)cc3c(=O)c12 | 97% (active)
49 | Cc1nc2c(cnn2-c2ccccc2)c(=O)o1 | -52%
50 | O=S(=O)(c1ccc(NC(=S)NCc2ccncc2)cc1)N1CCCCC1 | -43%
51 | Nc1nn2c(C(Br)Br)cc(C(Br)Br)nc2c1[N+](=O)[O-] | 100% (active)
52 | O=C1C=CC(=O)N1c1ccccc1 (tested in a mixture with another compound) | 32%
53 | O=C(O)CCSc1ncnc2nc[nH]c12 | -18%
54 | COc1cccc(=O)cc1 | 51%
55 | CCN(CC)CCCC(=O)Nc1cc(OC)cc2cccnc12 | -3%
56 | COc1ccc(C2SCC(=O)N2c2ccc(-c3ccc(-n4c(-c5ccccc5)nc5ccccc5c4=O)cc3)cc2)cc1 (stereo not given) | 28%
57 | CC(=O)OC(C#N)CC(C)(C)/[N+]([O-])=[N+](\[O-])C(C)(C)CC(C#N)OC(C)=O (stereo not given) | 46%
58 | ICCCCCCCCCC[n+]1ccc2ccccc2c1 | 99% (active)
59 | CCCCCc1[nH]nc(C(=O)OC)c1N=NN1CCOCC1 | 99% (active)
60 | Clc1ccc(C(c2ccc(Cl)cc2)c2cncnc2)cc1 | 99% (active)

Row | Structure (SMILES) | growth inhibition
61 | CC1=C(C(=O)Nc2cccc(Cl)c2)C(c2ccc([N+](=O)[O-])cc2)C(C(=O)Nc2cccc(Cl)c2)=C(C)N1 | 52%
62 | NC1=NC(c2ccccc2)CC(c2cc(Cl)cc(Br)c2O)=N1 (stereo not given) | 19%
63 | CC(NNC(=S)NCc1ccccc1)c1cc2ccccc2cn1 (stereo not given) | 93% (active)
64 | C=CCOC(=O)CC(O)C(=O)OCC=C (stereo not given) | -2%
65 | OC(C(=Nc1ccccc1)c1ccccc1)c1ccccc1 (stereo not given) | 99% (active)
66 | C=CC1(NC(=O)c2ccccc2)CCC(C(C)(C)C)CC1 (stereo not given) | 89% (active)
67 | O=C(Nc1ccccc1-c1nn(CN2CCNCC2)c(=S)n(CN2CCNCC2)c1=O)C(F)(F)F | 10%
68 | CCN(CC)CCOc1c(I)cc(I)cc1I | 98% (active)
69 | CCN(CC)CC(O)c1ccnc2c(O)cccc12 (stereo not given) | 40%
70 | O=[N+]([O-])c1ccc(-c2nc(/C=N/N3CCCCC3)cs2)o1 | 26%
71 | O=C(CCn1[nH]c(=O)c(Cl)c(Cl)c1=O)NNc1ccc([N+](=O)[O-])cc1[N+](=O)[O-] | 2%
72 | COc1ccc(-c2c(CO)cc(OC)c(OC)c2OC)c(CO)c1 | 21%
73 | C(=C\c1cnnc2ccccc12)/c1ccco1 | 33%
74 | CCCCCCCCNc1ccc(Cl)cc1 | 98% (active)
75 | Cc1ccc2ccc(C(Nc3ccccc3)c3ccncc3)c(O)c2n1 (stereo not given) | 95% (active)
76 | c1ccc(C2=NOC3(c4ccccc4)SC4CCCCC4CN23)cc1 (stereo not given) | 98% (active)
77 | COc1ccc(C(=O)Nc2ccccc2[N+](=O)[O-])cc1 | -23%
78 | CC(=O)CC(C)=NCCN=C(C)CC(C)=O.[Pd] | 78% (active)
79 | Cc1cc2oc3c(ccc(=O)n3C)c(=O)c2c(C)c1Cl | 23%
80 | CCCOc1ccc(/C=N/NC(N)=S)cc1 | 50%
